Assay [1] concerns the target Albumin (Bos taurus) (UniProt P02769). In words: bovine serum albumin binders on microarray, profiling panel, artefact control for SMM control protein annotation, biochemical, small-molecule microarray, Alexa647 label, 635/667 nm fluorescence (AID 1118).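 Further: score merges 667 nm emission intensity and signal-to-noise per printed compound spot.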 Conditions: BSA-A647 binding, fluorescence 635 nm, higher = more signal.
Assay [2] is described as follows: small-molecule microarray binders of probe aXIP, primary screen, biochemical, NeuroSMM set, 635/667 nm fluorescence (AID 1119).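 Further: probe is the protein aXip251-270 applied at 1 µg/mL to compound-printed slides; binding of probe to printed compounds measured as 667 nm fluorescence plus signal to noise.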 Conditions: higher = more signal, called active from +8 up or from −8 down.
Assay [3] is described as follows: small-molecule binders of probe aNOTCH3, primary screen, biochemical, small-molecule microarray, 635/667 nm fluorescence (AID 1120).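 Further: probe is a biotin-tagged antibody raised against NOTCH3 rather than NOTCH3 protein; score merges spot fluorescence near 667 nm with spot signal to noise.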 The settings on record: higher = more signal.
Assay [4] is described as follows: small-molecule binders of probe aNOTCH2, primary screen, biochemical, small-molecule microarray, 635/667 nm fluorescence (AID 1121).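 Further: score merges feature fluorescence read at 667 nm with its signal to noise.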 The settings on record: higher = more signal.
In assay [5] the target is Carbonic anhydrase 2 (Homo sapiens) (UniProt P00918). Put plainly: CAII small-molecule binders, profiling panel, biochemical, small-molecule microarray, Alexa647-labelled CAII (AID 1122). Conditions: CAII-A647 binding fluorescence, higher = more signal.
Assay [6] can be described thus: COS7 lysate on small-molecule microarray, probe aHis, 635 nm (AID 1123).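 Further: z-score combines 667nm fluorescence intensity with signal-to-noise per printed compound spot.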 The settings on record: COS7 cell lysate, fluorescence, higher = more signal.
Assay [7] can be described thus: compound binding in COS7 lysate, probe aLAP1, primary screen, cell lysate, small-molecule microarray (AID 1124).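 Further: lysate comes from COS7 cells expressing LAP1 and is applied at 0.3 µg/mL; score merges spot fluorescence near 667 nm with signal-to-noise over triplicate slides.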 The settings on record: probe aLAP1, fluorescence, higher = more signal.
Assay [8] concerns Sam68 (KHDRBS1). Put plainly: Sam68 small-molecule binders, primary screen, biochemical, small-molecule microarray, 635 nm fluorescence (AID 1125).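 Further: score merges 667 nm channel intensity with signal to noise over triplicate slides.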 The settings on record: small-molecule microarray binding, higher = more signal.
Assay [9] concerns Chordin-like protein 2 (CHRDL2). Put plainly: CHRDL2 small-molecule binders, primary screen, biochemical, small-molecule microarray, 635 nm fluorescence (AID 1126).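 Further: printed compound slides probed with Chrdl2 protein at 4 µg/mL for 1 h at 4 C; score merges 667 nm emission intensity with signal to noise over three replicate slides.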 The settings on record: small-molecule microarray binding, fluorescence 635 nm; higher = more signal.
Assay [10] deals with Concanavalin-A (Canavalia ensiformis) (UniProt P02866). In words: ConA small-molecule binders, primary screen, artefact control for SMM control protein annotation, biochemical, small-molecule microarray, Alexa647 label, 635 nm (AID 1127).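 Further: z combines 667 nm emission intensity with signal-to-noise across three replicate slides.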 Conditions: ConA-A647 binding fluorescence, higher = more signal.

Data on 14 molecules can be found in PubChem BioAssay.

The source made the active and inactive calls.

Sequence of Concanavalin-A (Canavalia ensiformis) (P02866 whole entry, looked up): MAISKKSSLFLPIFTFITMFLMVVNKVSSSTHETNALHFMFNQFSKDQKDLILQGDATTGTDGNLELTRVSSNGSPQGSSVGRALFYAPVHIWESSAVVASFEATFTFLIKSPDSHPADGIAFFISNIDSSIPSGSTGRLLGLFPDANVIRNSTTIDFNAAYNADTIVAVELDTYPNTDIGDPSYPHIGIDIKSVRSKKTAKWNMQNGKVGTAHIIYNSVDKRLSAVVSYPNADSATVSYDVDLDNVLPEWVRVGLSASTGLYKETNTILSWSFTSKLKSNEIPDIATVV
Sequence of Albumin (Bos taurus) (P02769 whole entry, looked up): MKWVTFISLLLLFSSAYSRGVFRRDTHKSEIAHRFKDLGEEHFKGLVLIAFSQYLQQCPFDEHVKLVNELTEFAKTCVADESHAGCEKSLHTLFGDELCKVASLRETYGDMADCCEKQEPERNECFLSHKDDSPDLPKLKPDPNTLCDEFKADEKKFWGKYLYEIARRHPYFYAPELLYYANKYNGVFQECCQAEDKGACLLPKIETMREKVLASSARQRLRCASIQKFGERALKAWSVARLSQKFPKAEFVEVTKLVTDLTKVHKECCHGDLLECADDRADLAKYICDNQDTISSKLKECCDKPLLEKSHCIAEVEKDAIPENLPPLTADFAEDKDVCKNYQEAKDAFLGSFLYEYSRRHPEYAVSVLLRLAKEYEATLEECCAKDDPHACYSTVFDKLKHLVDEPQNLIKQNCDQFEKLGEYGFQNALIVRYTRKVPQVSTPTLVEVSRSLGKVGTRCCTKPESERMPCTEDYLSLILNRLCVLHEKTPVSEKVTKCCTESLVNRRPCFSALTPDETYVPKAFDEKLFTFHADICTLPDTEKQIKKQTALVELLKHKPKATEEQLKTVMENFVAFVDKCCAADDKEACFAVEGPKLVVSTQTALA

Regarding `O=C1C2C=CC(C(O)CCc3ccccc3)N(Nc3ccccc3)C2C(=O)N1c1ccccc1` (stereo not given), the composite z-score in [1] was found to be 0.861; in assay [3] it was 0.185; in assay [4] it was 0.0278; in assay [5] it was 0.65; in [6], 2.82; in assay [7] it was 0.899. Further, the composite z-score in assay [8] was 1.3; in [9], -0.788; in assay [10] it was 1.2. Also, the composite Z-score in [2] is -0.107 (inactive).

In the case of `O=P(NCC1(CC2(c3ccccc3)CO2)CC1)(c1ccccc1)c1ccccc1` (stereo not given), the composite z-score in [1] is 0.0287; in [3], -0.159; in assay [4], -0.0451; in assay [5] it was 0.692; in assay [6], 2.49; in assay [7], 0.106. Moreover, the composite z-score was -0.31 in assay [8], -0.821 in assay [9] and -0.805 in [10]. Also, the composite Z-score in [2] was -0.187 (inactive).

Consider `CC(C)[C@H]1COC(=O)N1C(=O)[C@H]1[C@@H](c2ccccc2)N(c2ccccc2)O[C@@H]1C`, for which the composite z-score is 0.15 in assay [1]; 0.0893 in assay [3]; -0.125 in assay [4]; -0.004 in assay [5]; 0.409 in assay [6]; -0.066 in assay [7]. Besides, the composite z-score was 0.618 in assay [8], 0.827 in assay [9] and 0.609 in assay [10]. The composite Z-score in assay [2] is 1.77 (inactive).

Take `C=CCC(OC(C)=O)[C@@H]1[C@@H](N(Cc2cc3ccccc3o2)C(=O)c2ccc(C)cc2)c2cc(OCCCO)ccc2N1C(=O)c1ccc(-c2ccccc2)cc1` (stereo not given in full): the composite z-score is -0.0944 in assay [1]; 0.102 in [3]; -0.18 in assay [4]; 0.0677 in [5]; 0.263 in assay [6]; -0.161 in [7]. In addition, the results for the composite z-score in assay [8], in assay [9] and in [10] were 0.318, 0.073 and -0.0198, respectively. Moreover, in assay [2], the composite Z-score is 0.0882 (inactive).

As to `Cc1cccc(/C=C/C=O)c1`, the composite z-score in assay [1] is 0.92; in assay [3] it was -0.139; in assay [4], -0.104; in [5], -0.0363; in assay [6] it was 0.93; in assay [7], 0.364. Besides, the composite z-score in assay [8] was 0.339; in assay [9], -0.058; in assay [10] it was 0.786. Further, in assay [2], the composite Z-score is -0.77 (inactive).

With `CCCCC(=O)N(Cc1ccccc1F)[C@@H]1CC(C(=O)NCCO)=C[C@H](Oc2c(I)cc(CO)cc2OC)[C@H]1O`, the composite z-score in [1] is -0.823; in assay [3], 0.201; in assay [4] it was -0.0128; in assay [5] it was 0.521; in [6], 1.54; in assay [7] it was 0.44. Besides, the values for the composite z-score in assay [8], in assay [9] and in [10] were 1.3, 1.5 and 1.19, respectively. The composite Z-score in [2] is -0.685 (inactive).

As for `O=C(NCC(O)CO)[C@@]1(Cc2ccccc2)N=C(c2ccc(OCCCO)cc2)O[C@H]1c1ccccc1` (stereo not given in full), the composite z-score in [1] was 0.944; in assay [3], 0.331; in [4], 0.257; in assay [5], 0.852; in assay [6], 2.83; in assay [7], 1.01. In addition, the composite z-score was 1.24 in [8], -1.34 in assay [9] and 0.785 in assay [10]. For the same molecule, in assay [2], the composite Z-score is 0.805 (inactive).

Take `O=C(N1CCCCC1)[C@]1(CCS(=O)(=O)c2ccccc2)N=C(c2ccc(OCCCO)cc2)O[C@@H]1c1ccccc1`: the composite z-score is 0.431 in [1]; 0.381 in assay [3]; 0.0161 in [4]; 0.639 in [5]; 2.08 in assay [6]; 0.165 in [7]. The composite z-score in assay [8] was 1.27; in [9] it was -0.457; in assay [10] it was 1.18. In [2], the composite Z-score is 1.77 (inactive).

Regarding `CCCCN1CC=CC23O[C@@H]4C=CCCOC(=O)C4[C@H]2C(=O)N(CCCO)[C@@H]3C1=O` (stereo not given in full), the composite z-score in [1] is -1.13; in assay [3] it was -0.189; in assay [4], -0.155; in assay [5], 0.488; in [6], -0.673; in [7], -0.469. Also, the composite z-score in [8] was -0.905; in assay [9], -0.304; in assay [10] it was -1.59. For the same molecule, in assay [2], the composite Z-score is -0.941 (inactive).

With `CC(C)C(CO)N1C(=O)[C@@H]2[C@H]3C(=O)OCC=C[C@H]3OC23C=CCN(c2ccc4ccccc4c2)C(=O)[C@@H]13` (stereo not given in full), the composite z-score in [1] was -0.524; in [3], -0.193; in assay [4], -0.155; in assay [5], 0.561; in assay [6] it was -0.572; in assay [7], 0.42. The composite z-score in assay [8] is -0.878; in assay [9] it was -1.32; in [10], -0.362. Also, the composite Z-score in assay [2] was 0.508 (inactive).

As to `CC(c1ccccc1)C(O)C1C=CC2C(=O)N(c3ccccc3)C(=O)C2N1Nc1ccccc1F` (stereo not given), the composite z-score in [1] was 0.687; in [3], 0.0522; in assay [4], -0.0483; in assay [5], 0.697; in assay [6] it was 2.21; in [7] it was 0.504. The composite z-score in assay [8] was 1.17; in assay [9], -0.474; in [10], 0.77. Further, the composite Z-score in [2] is 0.0197 (inactive).

On to `NC(=O)NCC#Cc1ccc2c(c1)[C@]1(C(=O)N2)[C@H](c2ccccc2OCCO)N2[C@H](c3ccccc3)[C@H](c3ccccc3)OC(=O)[C@H]2[C@@H]1C(=O)N1CCCCCCC1`, for which the composite z-score in assay [1] turned out to be 0.0389; in assay [3], 1.72; in [4], 0.813; in [5], 0.951; in [6], 3.72; in assay [7], 1.86. Also, the values for the composite z-score in assay [8], in assay [9] and in [10] were 1.29, 1.05 and 1.11, respectively. For the same molecule, the composite Z-score in assay [2] was 4.09 (inactive).

With `CCOC(=O)C1=CC[C@@H](c2cccc(Cl)c2)N(S(=O)(=O)c2ccc(C)cc2)[C@H]1c1ccc(C#N)cc1`, the composite z-score in assay [1] turned out to be 1.01; in [3] it was 0.159; in assay [4], 0.0747; in assay [5], 0.728; in [6], 2.86; in [7], 0.668. Moreover, the composite z-score was 1.29 in [8], -0.0727 in assay [9] and 1.11 in [10]. Also, in assay [2], the composite Z-score is 0.272 (inactive).

For `COC(=O)[C@@]1(Cc2ccc(OC)cc2)[C@H]2c3cc(C(=O)N4CCCC4)n(CCN4CCOCC4)c3C[C@H]2CN1C(=O)c1ccccc1`, the composite z-score in assay [1] is 1.06; in [3], 1.72; in [4], 1.05; in assay [5], 0.87; in assay [6], 3.42; in assay [7], 0.94. Besides, the results for the composite z-score in assay [8], in assay [9] and in [10] were 1.29, 0.265 and 0.991, respectively. Besides, the composite Z-score in assay [2] is 1.42 (inactive).
